Results filed as inconclusive are left out. Activity calls are given as the source filed them. Unless noted, calls follow the shape of the dose curve; as a rule, active = well fitted curve in the direction sought with a large enough effect in the repeat runs; inconclusive = weak or mixed curves; inactive = no such curve, though single readings can be large; an effect the other way counts as inactive or inconclusive.
How the values were obtained:
[1] = molecular target: Progesterone receptor (Homo sapiens) (UniProt P06401); test: qHTS assay to identify small molecule antagonists of the progesterone receptor (PR) signaling pathway (AID 1346795; active = well fitted inhibition curve with a large enough effect in the signal ratio in the repeat runs, not every such curve was filed as active; the % refers to the signal ratio)
Sequence of Progesterone receptor (Homo sapiens) (P06401 whole entry, looked up): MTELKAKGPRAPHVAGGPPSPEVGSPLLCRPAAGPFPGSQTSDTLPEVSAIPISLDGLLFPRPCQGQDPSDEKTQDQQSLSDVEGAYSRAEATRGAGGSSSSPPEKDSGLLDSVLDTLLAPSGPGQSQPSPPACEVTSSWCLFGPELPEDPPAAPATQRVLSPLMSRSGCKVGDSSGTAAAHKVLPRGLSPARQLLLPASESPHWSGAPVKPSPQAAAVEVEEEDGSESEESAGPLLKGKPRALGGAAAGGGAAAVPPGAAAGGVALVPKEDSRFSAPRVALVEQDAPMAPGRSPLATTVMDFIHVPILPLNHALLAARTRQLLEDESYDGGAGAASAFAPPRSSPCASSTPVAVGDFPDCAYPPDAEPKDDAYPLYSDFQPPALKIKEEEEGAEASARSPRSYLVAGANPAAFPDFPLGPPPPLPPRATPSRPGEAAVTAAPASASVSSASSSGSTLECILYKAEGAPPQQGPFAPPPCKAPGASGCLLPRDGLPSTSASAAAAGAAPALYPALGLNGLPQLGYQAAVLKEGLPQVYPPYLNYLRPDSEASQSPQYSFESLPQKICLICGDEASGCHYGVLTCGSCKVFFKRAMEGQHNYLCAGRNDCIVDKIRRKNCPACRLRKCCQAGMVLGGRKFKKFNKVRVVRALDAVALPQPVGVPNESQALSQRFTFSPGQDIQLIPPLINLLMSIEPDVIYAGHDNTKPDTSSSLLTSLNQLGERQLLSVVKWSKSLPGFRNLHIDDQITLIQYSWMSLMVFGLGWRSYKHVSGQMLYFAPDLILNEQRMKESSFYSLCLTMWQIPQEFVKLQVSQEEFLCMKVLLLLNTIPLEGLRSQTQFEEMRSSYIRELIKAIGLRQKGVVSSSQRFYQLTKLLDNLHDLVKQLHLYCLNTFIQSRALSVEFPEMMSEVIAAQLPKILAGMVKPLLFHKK
How it was run: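 Read-out is fluorescence from the LiveBLAzer B/G FRET substrate, cleaved by a UAS-controlled beta-lactamase in PR-UAS-bla HEK293T cells after 16 hr exposure to compound plus 1 nM promegestone (final), followed by 2 hr at room temperature.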

[2] = qHTS assay to identify small molecule antagonists of the progesterone receptor (PR) signaling pathway - cell viability counter screen (AID 1346798);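 also: HEK293T PR-UAS-bla cells stimulated with the agonist R5020; series mostly up to about 92 µM; nearly all actives have a fitted effect of over 50% in size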
How it was run: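 HEK293T PR-UAS-bla, 2% charcoal-stripped FBS; 4 hr pre-plate; cpd + R5020, 16 h 37C; LiveBLAzer read first; then CellTiter-Glo 30 min RT, luminescence.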

[3] = qHTS assay to identify small molecule antagonists of the TGF-beta/Smad signaling pathway - cell viability counter screen (AID 1346824); also: nearly all actives have a fitted effect of over 50% in size
How it was run: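 Cytotoxicity counter-screen run in the same wells as the beta-lactamase Smad reporter read: CellTiter-Glo luminescence after 30 min at room temperature. HEK 293T SBE-bla cells had 5 hr compound exposure at 37 C with TGF-beta1 (0.25 ng/mL stock).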

[4] = qHTS assay to identify small molecule agonists of the TGF-beta/Smad signaling pathway - cell viability counter screen (AID 1346829); also: top concentration of the series differs between compounds; nearly all actives have a fitted effect of over 45% in size
How it was run: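 After overnight seating at 37 C and 5% CO2, reporter cells got compounds for 5 hr and FRET substrate for 2 hr; cell viability then came from CellTiter-Glo luminescence.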

[5] = molecular target: Thyrotropin-releasing hormone receptor (Homo sapiens) (UniProt P34981); test: qHTS assay to identify small molecule antagonists of the thyrotropin-releasing hormone receptor (TRHR) signaling pathway (AID 1346877; active = well fitted inhibition curve with a large enough effect in the repeat runs, not every such curve was filed as active; also: series mostly up to about 51 µM)
Sequence of Thyrotropin-releasing hormone receptor (Homo sapiens) (P34981 whole entry, looked up): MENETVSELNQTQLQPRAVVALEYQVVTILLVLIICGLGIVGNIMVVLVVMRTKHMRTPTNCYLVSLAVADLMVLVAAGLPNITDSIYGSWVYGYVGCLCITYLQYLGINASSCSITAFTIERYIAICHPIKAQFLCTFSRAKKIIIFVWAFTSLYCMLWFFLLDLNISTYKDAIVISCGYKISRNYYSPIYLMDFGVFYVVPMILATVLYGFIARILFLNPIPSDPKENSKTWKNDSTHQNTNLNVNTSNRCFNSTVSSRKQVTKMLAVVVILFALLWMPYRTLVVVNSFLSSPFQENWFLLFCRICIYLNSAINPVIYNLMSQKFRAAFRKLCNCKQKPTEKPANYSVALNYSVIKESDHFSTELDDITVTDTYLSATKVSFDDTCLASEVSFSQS
How it was run: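 HEK293/TRHR cells, 18 h, 37 °C; Ca2+ dye 2 h; cpd 5 min RT; TRH 1 nM final; fluorescence read 3 min, 1 s intervals; 15 concs, triplicate.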

[6] = molecular target: Thyrotropin-releasing hormone receptor (Homo sapiens) (UniProt P34981); test: qHTS assay to identify small molecule agonists of the thyrotropin-releasing hormone receptor (TRHR) signaling pathway (AID 1346891; calls by dose curve; also: series mostly up to about 58 µM)
How it was run: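 Intracellular calcium rise, read as fluorescence every second for 3 min, served as the agonist signal in dye-loaded HEK293 cells expressing TRHR; each compound ran at 15 concentrations in triplicate.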

[7] = Human pregnane X receptor (PXR) small molecule agonists, qHTS cell viability counter screen (AID 1346977); also: nearly all actives have a fitted effect of over 50% in size; also: potency is read from the fitted curve at half-maximal effect
How it was run: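 PXR-Luc HepG2, 2,000 cells/well, 5% charcoal-stripped FBS; 5hr settle; cpd 24hr, 37C/5% CO2; CellTiter-Fluor at 23hr, read 1hr later (fluorescence).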

[8] = Caspase-3/7 induction in HepG2 cells by small molecules, qHTS assay (AID 1346978); also: nearly all actives have a fitted effect of over 15% in size
How it was run: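 Caspase-3/7 induction was measured by Caspase-Glo 3/7 luminescence (30 min, room temperature) after a 17 hr compound exposure of wild-type HepG2 cells seeded at 2,000 per well and pre-incubated 5 hr.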

[9] = Caspase-3/7 induction in CHO-K1 cells by small molecules, qHTS cell viability counter screen (AID 1346979); also: nearly all actives have a fitted effect of over 35% in size; also: potency is read from the fitted curve at half-maximal effect
How it was run: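 Cells (CHO-K1, wild type) are plated at 1,500 per well and incubated 5hr. Test compounds in DMSO are then pinned in, followed by 16hr at 37C and 5% CO2. Viability is read by CellTiter-Fluor fluorescence after 1hr.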

[10] = Caspase-3/7 induction in CHO-K1 cells by small molecules, qHTS assay (AID 1346980); also: nearly all actives have a fitted effect of over 15% in size
How it was run: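 Luminescent Caspase-Glo 3/7 read (30min, room temperature) quantified apoptosis induction. Cells were wild-type CHO-K1, treated with compound for 17hr at 37 C and 5% CO2.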

[11] = Caspase-3/7 induction in HepG2 cells by small molecules, qHTS cell viability counter screen (AID 1346981); also: nearly all actives have a fitted effect of over 30% in size; also: potency is read from the fitted curve at half-maximal effect; as to activity change, negative = cytotoxicity: series mostly up to about 92 µM
How it was run: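 Fluorescence read-out of live-cell protease activity (CellTiter-Fluor) after 1 hr with reagent. This was measured in the same wells as the caspase-3/7 luminescence, on HepG2 cells exposed to DMSO-dissolved compounds for 16 hr at 37 C.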

[12] = molecular target: Nuclear receptor subfamily 1 group I member 2 (Homo sapiens) (UniProt O75469); test: Human pregnane X receptor (PXR) small molecule agonists, qHTS assay (AID 1346982); also: nearly all actives have a fitted effect of over 35% in size; also: potency is read from the fitted curve at half-maximal effect
Sequence of Nuclear receptor subfamily 1 group I member 2 (Homo sapiens) (O75469 whole entry, looked up): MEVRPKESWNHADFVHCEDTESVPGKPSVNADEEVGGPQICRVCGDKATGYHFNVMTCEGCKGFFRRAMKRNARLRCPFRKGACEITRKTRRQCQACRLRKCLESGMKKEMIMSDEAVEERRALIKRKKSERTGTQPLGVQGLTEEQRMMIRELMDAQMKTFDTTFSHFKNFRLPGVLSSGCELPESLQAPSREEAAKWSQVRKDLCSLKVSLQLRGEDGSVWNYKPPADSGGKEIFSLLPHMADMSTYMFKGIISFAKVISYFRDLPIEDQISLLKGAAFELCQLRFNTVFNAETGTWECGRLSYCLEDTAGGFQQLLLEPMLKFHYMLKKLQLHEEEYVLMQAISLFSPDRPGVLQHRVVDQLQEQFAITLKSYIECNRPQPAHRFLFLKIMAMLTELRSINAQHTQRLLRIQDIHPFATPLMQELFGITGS
How it was run: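 HepG2 PXR-Luc reporter line, 5% charcoal-stripped FBS; 5 hr pre-incubation, compound (DMSO) 24 hr at 37 C/5% CO2; ONE-Glo 30 min RT; luminescence read-out.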

[13] = molecular target: Nuclear receptor subfamily 1 group I member 2 (Rattus norvegicus) (UniProt Q9R1A7); test: Rat pregnane X receptor (rPXR) activation by small molecules, qHTS assay (AID 1346983); conditions: rPXR luciferase reporter cells, One-Glo luminescence, 24 h; stronger effect = higher value; also: nearly all actives have a fitted effect of over 20% in size
Sequence of Nuclear receptor subfamily 1 group I member 2 (Rattus norvegicus) (Q9R1A7 whole entry, looked up): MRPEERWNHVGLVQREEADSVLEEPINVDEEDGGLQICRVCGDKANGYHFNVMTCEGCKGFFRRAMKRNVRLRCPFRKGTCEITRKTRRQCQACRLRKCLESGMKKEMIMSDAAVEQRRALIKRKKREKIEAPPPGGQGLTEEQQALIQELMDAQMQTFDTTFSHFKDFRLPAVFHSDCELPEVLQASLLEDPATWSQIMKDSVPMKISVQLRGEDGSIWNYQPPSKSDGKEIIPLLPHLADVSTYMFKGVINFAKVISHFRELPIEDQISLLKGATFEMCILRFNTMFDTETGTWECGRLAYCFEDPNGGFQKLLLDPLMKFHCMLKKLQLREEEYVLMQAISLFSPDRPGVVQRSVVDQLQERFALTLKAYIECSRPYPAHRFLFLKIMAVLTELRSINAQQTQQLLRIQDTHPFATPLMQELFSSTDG
How it was run: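 Luminescent readout (One-Glo luciferase, 30 min room temperature) followed 24 hr compound treatment at 37 C of rPXR cells plated 2,000 per well and preincubated 5hr; qHTS format with compounds delivered in DMSO.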

[14] = molecular target: Nuclear receptor subfamily 1 group I member 2 (Homo sapiens) (UniProt O75469); test: CYP3A4 induction through human pregnane X receptor (PXR) by small molecules, qHTS assay (AID 1346984); also: nearly all actives have a fitted effect of over 40% in size
How it was run: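 HepG2-derived DPX-2 line carrying PXR plus a CYP3A4-promoter luciferase reporter; cells plated 5 hr, compound-exposed 24 hr at 37C. CYP3A4 activity probed with 3uM (final) Luciferin-IPA for 3hr, then luciferase read after One-Glo.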

[15] = molecular target: Acetylcholinesterase (Homo sapiens) (UniProt P22303); test: Acetylcholinesterase (AChE) small molecule antagonists: colormetric cell-based qHTS assay (AID 1347395; calls by dose curve; also: nearly all actives have a fitted effect of over 30% in size; also: potency is read from the fitted curve at half-maximal effect)
Sequence of Acetylcholinesterase (Homo sapiens) (P22303 whole entry, looked up): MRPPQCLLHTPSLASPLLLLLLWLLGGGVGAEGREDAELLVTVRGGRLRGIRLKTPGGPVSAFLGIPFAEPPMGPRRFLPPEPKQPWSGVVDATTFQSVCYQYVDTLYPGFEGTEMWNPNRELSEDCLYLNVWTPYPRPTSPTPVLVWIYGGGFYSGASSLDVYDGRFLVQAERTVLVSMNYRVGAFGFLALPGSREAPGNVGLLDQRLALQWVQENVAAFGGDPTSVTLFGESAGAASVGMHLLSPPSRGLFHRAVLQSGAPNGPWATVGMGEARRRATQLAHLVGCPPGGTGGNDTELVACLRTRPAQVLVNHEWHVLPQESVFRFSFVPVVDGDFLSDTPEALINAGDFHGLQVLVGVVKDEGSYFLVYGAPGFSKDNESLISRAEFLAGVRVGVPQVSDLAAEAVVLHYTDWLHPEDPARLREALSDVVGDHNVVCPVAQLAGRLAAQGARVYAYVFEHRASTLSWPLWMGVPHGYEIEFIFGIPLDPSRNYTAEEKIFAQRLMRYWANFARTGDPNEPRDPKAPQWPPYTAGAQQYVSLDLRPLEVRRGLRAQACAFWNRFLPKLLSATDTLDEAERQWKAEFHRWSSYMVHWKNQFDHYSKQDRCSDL
How it was run: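 Colorimetric read-out: DTNB detects thiocholine released when cellular AChE in SH-SY5Y cells hydrolyses acetylthiocholine. Cells attached overnight, received compound for 30 min at 37 C, then substrate mix for 90 min at 37 C.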

[16] = molecular target: Acetylcholinesterase (Homo sapiens) (UniProt P22303); test: Acetylcholinesterase (AChE) small molecule antagonists: enzyme-based qHTS assay (AID 1347397; calls by dose curve; also: nearly all actives have a fitted effect of over 55% in size); conditions: Potency: AChE enzyme activity inhibition; outcome: AChE enzyme activity inhibition
How it was run: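 First, recombinant human AChE (50 mU/mL as dispensed) received test compound or DMSO. Second, plates stood 30 min at room temperature. Third, DTNB and acetylthiocholine were added, followed by 10 min at room temperature and colorimetric detection.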

[17] = molecular target: Acetylcholinesterase (Homo sapiens) (UniProt P22303); test: Acetylcholinesterase (AChE) small molecule antagonists: fluorescence cell-based qHTS assay (AID 1347398; calls by dose curve; also: nearly all actives have a fitted effect of over 50% in size); conditions: Potency: AChE activity; outcome: AChE activity
How it was run: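 Homogeneous quantitative HTS format. SH-SY5Y cells seeded at 2,000 per well settle overnight at 37 C. Compound pretreatment runs 30 min (37 C, 5% CO2); substrate/probe mix then reacts 40 min at RT before reading 490/520 nm.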

[18] = qHTS assay to identify small molecule agonists of the TGF-beta/Smad signaling pathway (AID 1346859; active = well fitted activation curve with a large enough effect in the signal ratio in the repeat runs, not every such curve was filed as active; the % refers to the signal ratio; also: series mostly up to about 77 µM)
How it was run: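 SBE-bla HEK 293T, 4,000 cells/well, plated o/n; cpd in DMSO, 5 hr, 37 C/5% CO2; B/G FRET substrate 2 hr RT; ex 405, em 460/530 nm.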
% is scaled to controls: 0 for no effect and ±100 for the full control effect.

C=CCN1C[C@H](C)N([C@H](c2ccc(C(=O)N(CC)CC)cc2)c2cccc(OC)c2)C[C@H]1C
active: Potency [12] 11.9 µM
inactive: Potency [1] | Potency [2] | Potency [3] | Potency [4] | Potency [5] | outcome [6] | Potency [7] | Potency [8] | Potency [9] | Potency [10] | Potency [11] | max activation [13] 5.88% | outcome [14] | Potency [15] | Potency [16] | Potency [17]

O=C(O)C(F)(F)C(F)(F)C(F)(F)C(F)(F)C(F)(F)F
inactive: Potency [1] | Potency [2] | Potency [3] | Potency [4] | outcome [18] | outcome [6] | Potency [7] | Potency [8] | Potency [10] | Potency [12] | Potency [16] | Potency [17]

O=C(Cl)OCCOCCOC(=O)Cl
inactive: Potency [1] | Potency [2] | Potency [3] | Potency [4] | outcome [18] | Potency [7] | Potency [8] | Potency [10] | Potency [12] | Potency [15] | Potency [16] | Potency [17]

CC(C)(c1ccccc1)c1cc(-n2nc3ccccc3n2)c(O)c(C(C)(C)c2ccccc2)c1
inactive: Potency [1] | Potency [2] | Potency [3] | Potency [4] | outcome [18] | Potency [5] | outcome [6] | Potency [7] | Potency [8] | Potency [9] | Potency [10] | Potency [11] | Potency [15] | Potency [16] | Potency [17]

C=CC(=O)NC(C)(C)CC(C)=O
inactive: Potency [1] | Potency [2] | Potency [3] | Potency [4] | outcome [18] | Potency [5] | outcome [6] | Potency [7] | Potency [8] | Potency [9] | Potency [11] | Potency [12] | Potency [15] | Potency [16] | Potency [17]

CCCC[N+](CCCC)(CCCC)CCCC
active: Potency [15] 44.7 µM
inactive: Potency [1] | Potency [2] | Potency [3] | Potency [4] | outcome [18] | Potency [5] | outcome [6] | Potency [7] | Potency [8] | Potency [9] | Potency [10] | Potency [11] | Potency [16] | Potency [17]

Nc1c(Br)cc(Br)c2c1C(=O)c1ccccc1C2=O
active: Potency [9] 14.5 µM
inactive: activity change, negative = inhibition [1] 9.35% [at 18.9 µM] | activity change, negative = cytotoxicity [2] -0.481% [at 18.9 µM] | viability change, negative = cytotoxic [3] 4.07% [at 15.8 µM] | activity change, negative = cytotoxicity [4] 9.34% [at 15.8 µM] | activation [18] -5.21% [at 15.8 µM] | activity, negative = inhibition [5] -4.46% [at 10.5 µM] | activation [6] -0.213% [at 11.8 µM] | caspase activation [8] 0.187% [at 19 µM] | caspase-3/7 activation [10] 3.36% [at 19 µM] | activity change, negative = cytotoxicity [11] -8.94% [at 19 µM] | activation [12] 3.29% [at 19 µM] | activity, negative = inhibition [15] 1.8% [at 23.6 µM] | activity change, negative = inhibition [16] 0.0969% [at 23.6 µM] | activity change, negative = inhibition [17] 2.58% [at 23.8 µM]

Clc1ccccc1
active: Potency [7] 26.9 µM | Potency [9] 9.55 µM | Potency [11] 26.9 µM | Potency [12] 24 µM
inactive: Potency [1] | Potency [2] | Potency [3] | Potency [4] | outcome [18] | Potency [5] | outcome [6] | Potency [15] | Potency [16] | Potency [17]

C=CC(C)(CCC=C(C)C)OC(=O)c1ccccc1N (stereo not drawn)
inactive: Potency [1] | Potency [2] | Potency [3] | Potency [4] | outcome [18] | Potency [5] | outcome [6] | Potency [7] | Potency [8] | Potency [9] | Potency [11]

CN(C)C(=O)Nc1cccc(OC(=O)NC(C)(C)C)c1
inactive: Potency [1] | Potency [2] | Potency [3] | Potency [4] | outcome [18] | Potency [5] | outcome [6] | Potency [7] | Potency [8] | Potency [9] | Potency [10] | Potency [11] | Potency [15] | Potency [16] | Potency [17]

O=C(O)COc1cc(Cl)c(Cl)cc1Cl
inactive: Potency [1] | Potency [2] | Potency [3] | Potency [4] | Potency [7] | Potency [8] | Potency [9] | Potency [11] | Potency [12] | Potency [15] | Potency [16] | Potency [17]

CCCCOC(=O)CCC(=O)OCCCC
inactive: Potency [1] | Potency [2] | Potency [3] | Potency [4] | outcome [18] | Potency [5] | outcome [6] | Potency [7] | Potency [8] | Potency [9] | Potency [10] | Potency [11] | Potency [15] | Potency [16] | Potency [17]

Source: PubChem BioAssay (Tox21)
